Bioassay records: PubChem BioAssay, Broad Institute
This is a sample that favours compounds with a hit; in the whole collection about 2.1% have one here.
Env fusion inh = blocks HIV Env-driven cell-cell fusion; HeLa-JRFL Env/CEM21 cell fusion, luciferase; inhibition, % at 12.3 µM; 360,000 compounds, 1.1% hits; AID 651610;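 active means mean replicate inhibition score of at least 50 and every replicate individually at or above 50; inconclusive means only one of the two criteria met; inactive means mean below 50 and not all replicates reaching 50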;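 further: 0% = plate neutral controls and 100% = maraviroc near 300 nM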
PGC1a acetyl inh = lowers PGC1a acetylation signal in U2OS cells; AlphaScreen anti-acetyl-lysine; with virally co-expressed GCN5 acetyltransferase; inhibition, % at 15.6 µM; 350,000 compounds, 0.17% hits; AID 651687;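 active means every replicate shows inhibition of at least 40%; inconclusive means mean inhibition at least 40% but some replicate below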;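 further: 0% = neutral control wells and 100% = positive control wells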
MLL AF4-AF9 inh = blocks AF4 peptide binding to human AF9. P42568. AlphaScreen, biotin-AF4 peptide binding to FLAG-AF9. inhibition, % at 10 µM. 350,000 compounds, 0.47% hits;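 active means every replicate reaching a set inhibition limit, whatever the replicate mean, cut at about 25% in these data; inconclusive means mean inhibition reaches that limit but some replicates miss it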;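 further: 0% = plate neutral control median and 100% = total signal loss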
Target sequence (P42568 whole entry, looked up): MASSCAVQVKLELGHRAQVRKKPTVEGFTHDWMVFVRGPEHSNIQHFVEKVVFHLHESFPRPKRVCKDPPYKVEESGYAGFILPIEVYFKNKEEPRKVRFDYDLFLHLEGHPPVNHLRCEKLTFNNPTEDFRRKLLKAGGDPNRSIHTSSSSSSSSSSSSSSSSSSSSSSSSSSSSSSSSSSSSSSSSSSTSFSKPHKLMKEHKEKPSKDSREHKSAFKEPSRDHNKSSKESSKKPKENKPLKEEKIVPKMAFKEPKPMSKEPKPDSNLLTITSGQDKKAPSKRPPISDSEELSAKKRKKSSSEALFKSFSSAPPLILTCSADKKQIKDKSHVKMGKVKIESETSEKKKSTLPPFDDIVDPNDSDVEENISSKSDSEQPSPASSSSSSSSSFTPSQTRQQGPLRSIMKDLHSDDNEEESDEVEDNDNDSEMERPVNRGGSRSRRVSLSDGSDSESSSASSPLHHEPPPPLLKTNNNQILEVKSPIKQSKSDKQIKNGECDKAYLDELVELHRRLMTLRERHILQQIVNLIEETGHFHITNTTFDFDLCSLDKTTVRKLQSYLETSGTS
NSD2 HMT inh = blocks human histone methyltransferase NSD2 | O96028 | NSD2 peptide methylation, AlphaScreen, 120 min | inhibition, % at 12.5 µM | 310,000 compounds, 0.54% hits; in the data active means inhibition above about 50%
INS-1E GSIS act = GLuc luminescence reporter in INS-1E cells, primary screen for activators of glucose-dependent secretion of insulin. INS-1E GLuc reporter insulin secretion, 2-3 h. activation, % at 16.6 µM. 370,000 compounds, 0.61% hits;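 active means lowest replicate activation of at least 40%, so every replicate reaches that level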;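 further: 0% = median of neutral control wells and 100% = median of IBMX positive control wells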
An asterisk follows results filed as active; ? = inconclusive; . = no result given; ! = not active in a repeat; [ ] = remark or other dose.

SMILES	Env fusion inh	PGC1a acetyl inh	MLL AF4-AF9 inh	NSD2 HMT inh	INS-1E GSIS act
Cc1ccc(S(=O)(=O)NC(=O)C2(C)CCN2C(=O)c2c(C)noc2C)cc1 (stereo not given)	-8	1	4	0	9
Cc1ccc(OCCC(=O)OCC(=O)C(C)(C)C)cc1	.	.	.	-3	.
CCCCn1c(N)c(N(Cc2ccccc2OC)C(=O)c2c(CC)noc2C)c(=O)[nH]c1=O	2	6	-7	-4	5
NCC[C@H]1CC[C@@H](NC(=O)C2CCCCC2)[C@H](CO)O1	-31[16.7 µM]	5	3	.	-6
O=C(Nc1ccc(F)c(Cl)c1)c1cc(C2CCCN(S(=O)(=O)c3ccccc3)C2)on1 (stereo not given)	31	-15	-1	0	-36
CN(C)CCCN(C(=O)c1cc2cc([N+](=O)[O-])ccc2s1)c1nc2cc3c(cc2s1)OCCO3	87*	54*	14	.	-11
Cc1ccc(C(=O)OCN2C(=O)c3ccccc3C2=O)cc1S(=O)(=O)N1CCOCC1	-3	-13	-1	0	35
O=c1c2cc(F)ccc2sn1-c1ccccc1	-42	7	-20	.	-3
CN(C)CCCN(C(=O)c1cc(Cl)sc1Cl)c1nc2cc3c(cc2s1)OCO3	-3	.	28*	9	-41
Cc1cc(NO)c(C(C)C)cc1N=O	66*	.	0	0	.
CC(C)=NNC(=O)c1c(O)c2ccccc2[nH]c1=O	-9	-17	.	3	7
N#C/C(=C/c1ccccc1[N+](=O)[O-])c1nc(C2CC2)cs1	-28	.	26*	4	.
COc1ccc(CCC(C)NCCc2ccc(Cl)cc2Cl)cc1 (stereo not given)	55*	.	8	13	-10
CCC(C)NC(=O)c1nc2c(nnn2Cc2ccccc2Cl)c(=O)[nH]1 (stereo not given)	3	.	-3	2	-14
O=C(O)Cc1ccc(NS(=O)(=O)c2ccc3c(c2)OCCO3)cc1	10	2	-15	1	130*
CC1(C)N=C(N)N=C(N)N1CCCCc1ccccc1	75*	3	-1	-4	-55
O=CNc1ccc2c(c1)Cc1cc([N+](=O)[O-])ccc1-2	75*	-54	-1	-2	-15
N#Cc1ccccc1Sc1ccccc1C(=O)NCC(c1ccco1)N1CCCC1 (stereo not given)	-22	.	27*	10	1
CS(=O)(=O)N1CCc2cc(S(=O)(=O)Nc3ccc4oc5c(c4c3)CCCC5)ccc21	.	-4	.	-2	-33
CCOCCCn1c(SCC(=O)NCc2ccco2)nc2c(sc3ccccc32)c1=O	56*	.	.	-4	-5
CCC(=O)Nc1ccc2c(c1)C(=O)N(C)C[C@H](OC)[C@@H](C)CN(Cc1ccccc1)[C@@H](C)CO2	0[16.7 µM]	-3	.	.	12
CCOc1ccc(C(=O)OCC(=O)NC2CCCC2)cc1OCC	10	1	-1	-1	41*
O=c1[nH]c(N2CCN(c3ccccc3)CC2)nc2c1CCC2	.	3	.	0	.
Cc1cccc(C2(c3cccc(C)c3)CC2C(=O)Nc2ccc([N+](=O)[O-])cc2O)c1 (stereo not given)	75*	.	.	-1	-5
CN(C)CCN(C(=O)c1ccc2c(c1)CCCC2)c1nc2cc3c(cc2s1)OCCO3	-1	.	37*	7	-51
SMILES	Env fusion inh	PGC1a acetyl inh	MLL AF4-AF9 inh	NSD2 HMT inh	INS-1E GSIS act
Cc1noc(C)c1S(=O)(=O)N(C)C[C@@H]1Oc2ccc(NC(=O)CCC(F)(F)F)cc2CC(=O)N([C@@H](C)CO)C[C@@H]1C	8[16.7 µM]	-6	-1	.	-2
O=C(CCC(=O)c1ccc(F)cc1)NN1C(=O)NC2(CCCCC2)C1=O	2	1	-1	0	-2
COc1ccc(NC(=O)Cc2c(SC)c3ccccc3n2Cc2ccccc2)cc1	-7	.	.	0	97*
O=C(NCCN1CCOCC1)/C(=C/c1ccccc1)NC(=O)c1ccccc1	-5	.	-2	1	47*
O=C(c1cccnc1)N1CC(=O)N2[C@H](C1)[C@H](c1ccc(-c3ccc(F)cc3)cc1)[C@@H]2CO	.	13	31*	.	6
O=C(C[C@H]1CC[C@@H]2[C@H](COC[C@H](O)CN2S(=O)(=O)c2ccc(F)cc2)O1)NCC1CCCCC1	-23[16.7 µM]	0	28*	.	1
CCC(Sc1nc(C)cc(C)n1)C(=O)Nc1nccs1 (stereo not given)	1	2	-4	-1	55*
CCN(CC)S(=O)(=O)c1ccc(NC2c3ccccc3C(=O)N2Cc2ccc3c(c2)OCO3)cc1 (stereo not given)	67*	.	5	.	-23
C=C1CCN([C@H](C(=O)OCc2ccc(C)cc2)C(C)C)S(=O)(=O)c2ccccc21	80*	.	.	.	-13
CN(C)CCCN1c2ccc(O)cc2Sc2ccc(Cl)cc21	10	.	51*	33	.
O=C(c1cccnc1)N1CC2(C1)[C@H](c1ccccc1)[C@H](CO)N2C(=O)CC1CC1	.	5	-1	.	-6
Brc1ccc2ncnc(NCc3ccccc3)c2c1	.	42*	.	-4	.
COc1ccc2cc(-c3[nH]ncc3CN3CCCCO3)ccc2c1	-30	5	5	4	7
CCSCCc1nnc(NC(=O)Nc2cccc(C(F)(F)F)c2)s1	70*	.	2	7	-1
O=C(NC1CCCCC1)C(c1ccc(F)cc1)N(Cc1ccco1)C(=O)c1csnn1 (stereo not given)	63*	2	1	1	-2
Cc1cc(C(=O)CSc2ncnc3ccccc23)c(C)n1C1CC1	-7	0	-2	1	-1
COc1ccc(C[C@@H]2OC3(C=CC(=O)C=C3)O[C@H]2Cc2ccc(OC)cc2)cc1	.	90*	.	0	.
O=C(NCCNC(=O)c1cccc(O)c1)c1cccc(O)c1	2	1	1	-2	0
C[C@@H]1CN([C@@H](C)CO)C(=O)c2cc(C#CCN(C)C)cnc2O[C@H]1CN(C)Cc1cccc(F)c1	5[16.7 µM]	-8	5	.	5
O=C(C[C@H]1CC[C@@H](NC(=O)CC2CC2)[C@@H](CO)O1)NCc1ccc(-c2ccccc2)cc1	-6[16.7 µM]	-4	-1	.	0
c1cnc(N2CCN(Cc3ccc4c(c3)OCO4)CC2)cn1	-1	2	5	10	4
CC(CCc1ccccc1)NC(=O)COC(=O)c1ccc(S(C)(=O)=O)c([N+](=O)[O-])c1 (stereo not given)	19	.	-4	6	9
COc1ccc2c3c([nH]c2c1)[C@@H](CO)N(C(=O)Nc1c(C)noc1C)CC31CCN(CC2CC2)CC1	.	.	6	.	4
C[C@H](C(=O)N(C)C[C@H]1OCc2ccccc2-c2ccccc2C(=O)N([C@H](C)CO)C[C@H]1C)c1ccccc1	23[16.7 µM]	-3	-2	.	7
